This is part of a sample that, as a whole, favours compounds with a hit. Of some 79,000 tested, about 15% had one in any assay. Calls of active or inactive are those of the source. Rule as the data show it: active = growth inhibition above about 70%; inactive = the rest.
Legend:
[1] = NCI Yeast Anticancer Drug Screen. Data for the rad50 strain (AID 155);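 also: 0% = growth of vehicle-only cultures of the same strain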; conditions: S. cerevisiae rad50 strain growth inhibition; at 50.0 µM; hits give high values
In short: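 Genetically altered yeast (DNA repair pathway); compound treatment; growth inhibition vs vehicle ctrl.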

[2] = NCI Yeast Anticancer Drug Screen. Data for the mec2-1 strain (AID 157); conditions: S. cerevisiae mec2-1 strain, at 50.0 µM, hits give high values
In short: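 Cells of the genetically defined mec2-1 yeast strain are incubated with test compound. Inhibition of growth is calculated against vehicle-treated controls.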

[3] = NCI Yeast Anticancer Drug Screen. Data for the sgs1 mgt1 strain (AID 161);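 also: 0% = growth of cultures given vehicle only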; conditions: S. cerevisiae sgs1 mgt1 strain, at 50.0 µM, hits give high values
In short: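 Inhibition of yeast growth, normalised to vehicle-treated controls, is reported for a strain bearing genetic alterations in DNA damage repair.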

[4] = NCI Yeast Anticancer Drug Screen. Data for the cln2 rad14 strain (AID 165);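 also: 0% = growth equal to vehicle treated cultures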; conditions: S. cerevisiae cln2 rad14 strain, at 50.0 µM, hits give high values
In short: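 The screen exposed genetically defined yeast (cln2 rad14) to test compounds and scored growth inhibition relative to vehicle-treated controls.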

[5] = NCI Yeast Anticancer Drug Screen. Data for the mlh1 rad18 strain (AID 175); conditions: S. cerevisiae mlh1 rad18 strain growth inhibition; at 50.0 µM; hits give high values
In short: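 Compound-treated yeast growth, normalised to vehicle controls. Strain bears defined DNA repair mutations.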

Measured: growth inhibition

Cc1c(Br)c(C)[n+]([O-])n1O
inactive: [1] 4% | [2] 8.75% | [3] 5.05% | [4] -17% | [5] 0.2%

CCc1ccc(N=Cc2cc(OC)c(OC)c(OC)c2)cc1
inactive: [1] -4.2% | [2] 16.4% | [3] 29.4% | [4] 4.75% | [5] -6.45%

Cc1ccc2c(c1)SCc1c-2[nH]c2ccccc12
active: [1] 93.2% | [2] 95.3% | [3] 95.3% | [4] 88.9% | [5] 92.8%

C/C(=N\NC(=O)CCCCC(=O)N/N=C(\C)c1ccc(C)cc1)c1ccc(C)cc1
inactive: [1] -3.65% | [2] -11.3% | [3] 10.4% | [4] -45.7% | [5] -2.7%

O=[N+]([O-])c1ccc(N=Cc2ccc(O)cc2)cc1
inactive: [1] -17.9% | [2] -19.2% | [3] -30.2% | [4] -27.3% | [5] -67.2%

O=[N+]([O-])c1ccc(C2=NOC3COC4C=CC=CC4OCC23)cc1 (stereo not given)
inactive: [1] -3.4% | [2] -29.7% | [3] 11.1% | [4] -2.55% | [5] -7.5%

CN(C)C(=O)C1OC1(C)c1ccccc1 (stereo not given)
inactive: [1] -7.75% | [2] -5.25% | [3] -3.35% | [4] -20.9% | [5] -7.95%

CCN(CC)CCOC1CCCCC1Cc1ccccn1 (stereo not given)
inactive: [1] -1.55% | [2] 14.8% | [3] 8.85% | [4] -25.2% | [5] 5.85%

CCCCCC(=O)c1ccccc1
inactive: [1] -27.9% | [2] -16.5% | [3] -19.3% | [4] -23.9% | [5] -6.1%

CC(=O)OCC1OCOC2C(COC(C)=O)OCOC12 (stereo not given)
inactive: [1] 3.55% | [2] 2.6% | [3] -8.15% | [4] -24.4% | [5] -8.5%

COc1nc(NC2OC(CO)C(O)C(O)C2O)c(C=O)c(=O)n1C (stereo not given)
inactive: [1] 2.45% | [2] -6.55% | [3] -16.1% | [4] 9.9% | [5] -7.4%

OB(O)c1cccc(B(O)O)c1
inactive: [1] -4.2% | [2] -28.7% | [3] -3% | [4] -7.45% | [5] -10.1%

Nc1cc(F)ccc1CC(=O)O
inactive: [1] 11.4% | [2] 23.1% | [3] 15.3% | [4] -4.8% | [5] 4.6%

CCNC(=O)c1ccc(Cl)cc1
inactive: [1] 19.9% | [2] -2.25% | [3] 8.55% | [4] 0.65% | [5] 0.45%

O=C1Cc2ccccc2CN1
inactive: [1] -6.95% | [2] 13.3% | [3] -3.5% | [4] 19.6% | [5] 32.3%

CC(C)(C)C(=O)C(c1ccc(-c2cscn2)cc1)c1ccc(-c2cscn2)cc1
inactive: [1] -2% | [2] -2.8% | [3] -1.1% | [4] 1.3% | [5] -22.2%

Cc1ccsc1S(N)(=O)=O
inactive: [1] -21.1% | [2] -23.1% | [3] -10.6% | [4] -12.2% | [5] -6.75%

CCCCc1cc(/C=N\NC(N)=O)c2ccccc2n1
inactive: [1] -0.6% | [2] -14.2% | [3] -1.1% | [4] 1.45% | [5] 18.8%

Cc1ccc2cccc(N)c2n1
inactive: [1] 21.4% | [2] -0.15% | [3] -8% | [4] -33.5% | [5] 7.2%

CCN1CCNC(=O)C1c1ccccc1 (stereo not given)
inactive: [1] -9.3% | [2] 16.1% | [3] -17.2% | [4] 1.35% | [5] 1.05%

COc1cc(CNc2ccc3nc4n(c(=O)c3c2)CCCCC4)cc(OC)c1OC
inactive: [1] -9.7% | [2] 13.4% | [3] 7.3% | [4] -19.2% | [5] -21.2%

Cc1cc(C)c2c(=O)n(-c3ccc(Br)cc3)c(=S)n(-c3ccc(Br)cc3)c2n1
inactive: [1] 19.2% | [2] 4.35% | [3] -3.2% | [4] 12.8% | [5] 23.5%

O=C1c2ccccc2C(=O)c2c3c(cc([N+](=O)[O-])c21)OCO3
inactive: [1] -18.2% | [2] 12.1% | [3] 9.05% | [4] 25.7% | [5] -9.75%

COC(=O)CCCC1(CCCC(=O)OC)CCCCCCCCC(CCCC(=O)OC)(CCCC(=O)OC)C(=O)C1=O
inactive: [1] 21.8% | [2] 36.9% | [3] 37.2% | [4] 45.5% | [5] 47.6%

CC(SC(=S)SC(C)C(=O)O)C(=O)O (stereo not given)
inactive: [1] 6% | [2] 15.3% | [3] 22.3% | [4] 44% | [5] 15.3%

O=c1ccc(=O)c2c(=O)c3cc4[nH]c5ccccc5[nH]c4cc3c(=O)c12
inactive: [1] 2.25% | [2] -7.05% | [3] 0.55% | [4] 1.85% | [5] 5.2%

NC(CC(=O)N/C=N/C(=O)O)C(=O)O (stereo not given)
inactive: [1] -5.85% | [2] 5.45% | [3] -17.2% | [4] 4.4% | [5] -7.75%

O=C(O)CCc1nc2ccccc2c(=O)n1Cc1ccccc1
inactive: [1] 11.1% | [2] 10.1% | [3] -7.3% | [4] -6.1% | [5] 10.4%

CC(=O)C1SCC[S+]1C (stereo not given)
inactive: [1] -19.8% | [2] -7.6% | [3] -10.6% | [4] 13.4% | [5] -10.8%

COC(=O)/C=C\n1c(C)cc(=O)[nH]c1=O
inactive: [1] 2.9% | [2] 0.35% | [3] -5.5% | [4] -4.75% | [5] -45.5%

Nc1nc2c(c(-c3ccc(F)cc3)n1)COC/C2=C\c1ccc(F)cc1
inactive: [1] 31.5% | [2] 24% | [3] 15.2% | [4] 22.1% | [5] 19.6%

Cc1ccc(NC(=O)COc2cc(Cl)c(Cl)cc2Cl)cc1[N+](=O)[O-]
inactive: [1] -8.55% | [2] -9.1% | [3] -6.6% | [4] 10.2% | [5] 0.4%

NC(=S)N=Nc1c(O)[nH]c2ccccc12
inactive: [1] 12.8% | [2] -9.8% | [3] -5.9% | [4] 4.85% | [5] 6.55%

O=C(CCCn1ccnc1[N+](=O)[O-])NCCn1ccnc1[N+](=O)[O-]
inactive: [1] 5.95% | [2] 9.35% | [3] -9.9% | [4] 17.4% | [5] -12.3%

CC[N+](C)(CC)CCOC(=O)C(C1=CCCCC1)C1(O)CCCCC1 (stereo not given)
inactive: [1] 3.05% | [2] -15.8% | [3] -27.5% | [4] -48.9% | [5] -16.6%

COc1ccc2c(-c3cc4ccccc4o3)cc(=O)oc2c1
inactive: [1] -6.4% | [2] -16.9% | [3] -21.3% | [4] 2% | [5] -31.9%

CC[N+](CC)(CC)CCC[n+]1ccc(/C=N\O)cc1
inactive: [1] 3.1% | [2] -1.6% | [3] -16.4% | [4] -8.25% | [5] -6.25%
